Consider 4 sequences from article PMC7862700, “An all-to-all approach to the identification of sequence-specific readers for epigenetic DNA modifications on cytosine”.

What all share (test): DAPPL (digital affinity profiling via proximity ligation, sequencing); 10 mM Tris-HCl pH 7.5, 50 mM NaCl, 1 mM DTT, 4% glycerol, room temperature, 30 min; GST-TFs on glutathione beads, 16-mer random dsDNA library, 0.1% formaldehyde crosslink after washing; high values mean tight binding
Details in all cases: protein: recombinant; tags: N-terminal GST; dsDNA, one strand shown

One assay deals with T1, SPIC (Homo sapiens, UniProt Q8N5J4 1-248).
T1 sequence: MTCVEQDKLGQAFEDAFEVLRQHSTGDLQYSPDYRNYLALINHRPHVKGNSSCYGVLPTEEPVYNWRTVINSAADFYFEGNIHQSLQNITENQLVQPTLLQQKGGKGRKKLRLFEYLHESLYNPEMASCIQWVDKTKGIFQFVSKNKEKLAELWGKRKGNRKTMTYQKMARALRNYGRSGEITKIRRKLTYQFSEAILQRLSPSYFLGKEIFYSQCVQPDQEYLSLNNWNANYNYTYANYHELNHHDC
A digest of the protocol:
(§1)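 Each value of binding signal is a hexamer's read frequency for a factor divided by the same hexamer's frequency in the tag-only sample. Barcoded, bead-captured GST fusions of human transcription factors made in yeast were pooled with that sample and incubated with 200 nmole of a random double-stranded 16-mer DNA library in Tris/NaCl/DTT/glycerol buffer at room temperature for 30 min. Washing, 0.1% formaldehyde crosslinking, proximity ligation, PCR and Illumina NextSeq500 sequencing followed.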

The next assay deals with T2, GABPA (Homo sapiens, UniProt Q06546 1-454).
T2 sequence: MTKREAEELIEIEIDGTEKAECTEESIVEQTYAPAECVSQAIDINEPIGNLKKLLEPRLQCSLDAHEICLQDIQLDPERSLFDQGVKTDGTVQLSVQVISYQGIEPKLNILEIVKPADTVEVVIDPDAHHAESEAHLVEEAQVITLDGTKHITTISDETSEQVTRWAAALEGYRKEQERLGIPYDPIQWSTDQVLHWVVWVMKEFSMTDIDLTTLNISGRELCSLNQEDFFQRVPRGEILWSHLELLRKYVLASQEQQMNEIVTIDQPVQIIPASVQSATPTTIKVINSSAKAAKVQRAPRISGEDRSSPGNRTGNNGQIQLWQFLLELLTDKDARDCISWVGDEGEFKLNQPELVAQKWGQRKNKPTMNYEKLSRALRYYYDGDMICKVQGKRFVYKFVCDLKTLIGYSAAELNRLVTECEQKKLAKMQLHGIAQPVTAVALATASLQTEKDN
In a few lines: as §1

The target in another assay is ELF1 (Homo sapiens, UniProt P32519 1-619). In a few lines:
as §1

A further assay has as its target T3, EHF (Homo sapiens, UniProt Q9NZC4 1-300).
T3 sequence: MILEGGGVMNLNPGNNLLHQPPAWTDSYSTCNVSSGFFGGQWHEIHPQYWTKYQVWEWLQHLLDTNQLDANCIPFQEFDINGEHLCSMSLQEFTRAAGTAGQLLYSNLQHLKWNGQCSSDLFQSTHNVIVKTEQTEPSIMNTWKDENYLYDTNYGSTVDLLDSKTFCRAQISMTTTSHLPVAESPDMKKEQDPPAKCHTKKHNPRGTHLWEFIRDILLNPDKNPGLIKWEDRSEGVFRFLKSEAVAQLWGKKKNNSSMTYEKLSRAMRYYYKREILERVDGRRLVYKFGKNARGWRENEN
A digest of the protocol:
as §1

The target of a further assay is SPI1 (Homo sapiens, UniProt P17947 1-270). In a few lines:
as §1

A further assay deals with SPIB (Homo sapiens, UniProt Q01892 1-262). A digest of the protocol: as §1
A further assay addresses ELF4 (Homo sapiens, UniProt Q99607 1-663). A digest of the protocol: as §1
In another assay the target is T4, ELK4 (Homo sapiens, UniProt P28324-2 1-405).
T4 sequence: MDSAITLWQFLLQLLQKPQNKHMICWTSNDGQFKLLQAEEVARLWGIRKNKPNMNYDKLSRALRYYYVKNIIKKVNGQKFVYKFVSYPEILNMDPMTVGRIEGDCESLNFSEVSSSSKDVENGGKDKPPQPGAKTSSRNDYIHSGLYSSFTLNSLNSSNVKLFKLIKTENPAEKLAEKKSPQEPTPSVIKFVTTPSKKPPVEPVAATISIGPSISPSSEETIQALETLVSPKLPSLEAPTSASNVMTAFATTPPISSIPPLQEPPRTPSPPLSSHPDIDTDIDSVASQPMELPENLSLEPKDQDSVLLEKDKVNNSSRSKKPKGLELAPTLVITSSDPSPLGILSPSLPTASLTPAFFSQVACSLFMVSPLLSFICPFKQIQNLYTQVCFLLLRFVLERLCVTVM
A digest of the protocol:
as §1

Another assay addresses T5, ELF3 (Homo sapiens, UniProt P78545 1-371).
T5 sequence: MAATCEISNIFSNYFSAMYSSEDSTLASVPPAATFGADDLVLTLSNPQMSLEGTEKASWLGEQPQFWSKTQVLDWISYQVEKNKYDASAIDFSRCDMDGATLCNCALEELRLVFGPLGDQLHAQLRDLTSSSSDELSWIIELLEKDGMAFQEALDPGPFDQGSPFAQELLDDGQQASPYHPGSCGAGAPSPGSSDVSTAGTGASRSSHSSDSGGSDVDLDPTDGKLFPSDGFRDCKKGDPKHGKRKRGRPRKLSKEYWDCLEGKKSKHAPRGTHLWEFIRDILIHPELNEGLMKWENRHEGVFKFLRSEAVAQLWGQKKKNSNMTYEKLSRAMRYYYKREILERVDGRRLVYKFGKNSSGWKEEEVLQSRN
In a few lines: as §1

The target of a further assay is ETV1 (Homo sapiens, UniProt P50549 1-477). A digest of the protocol:
as §1

In another assay the target is T6, ERF (Homo sapiens, UniProt P50548 1-548).
T6 sequence: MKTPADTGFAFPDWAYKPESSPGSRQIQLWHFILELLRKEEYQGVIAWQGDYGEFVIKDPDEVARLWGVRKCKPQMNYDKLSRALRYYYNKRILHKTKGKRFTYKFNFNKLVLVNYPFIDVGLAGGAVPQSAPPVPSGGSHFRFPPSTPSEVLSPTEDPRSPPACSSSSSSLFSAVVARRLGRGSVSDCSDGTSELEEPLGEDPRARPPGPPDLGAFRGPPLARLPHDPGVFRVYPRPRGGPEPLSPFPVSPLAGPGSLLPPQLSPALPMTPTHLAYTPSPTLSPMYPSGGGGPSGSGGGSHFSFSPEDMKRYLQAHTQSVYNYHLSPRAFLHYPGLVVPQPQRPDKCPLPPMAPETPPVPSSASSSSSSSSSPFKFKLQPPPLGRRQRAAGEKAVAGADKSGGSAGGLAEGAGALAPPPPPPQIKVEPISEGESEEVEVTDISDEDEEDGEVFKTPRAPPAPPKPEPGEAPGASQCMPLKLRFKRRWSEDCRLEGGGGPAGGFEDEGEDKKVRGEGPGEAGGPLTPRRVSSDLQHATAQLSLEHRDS
A digest of the protocol: as §1

The next assay concerns the target T7, ETV3L (Homo sapiens, UniProt Q6ZN32 1-361).
T7 sequence: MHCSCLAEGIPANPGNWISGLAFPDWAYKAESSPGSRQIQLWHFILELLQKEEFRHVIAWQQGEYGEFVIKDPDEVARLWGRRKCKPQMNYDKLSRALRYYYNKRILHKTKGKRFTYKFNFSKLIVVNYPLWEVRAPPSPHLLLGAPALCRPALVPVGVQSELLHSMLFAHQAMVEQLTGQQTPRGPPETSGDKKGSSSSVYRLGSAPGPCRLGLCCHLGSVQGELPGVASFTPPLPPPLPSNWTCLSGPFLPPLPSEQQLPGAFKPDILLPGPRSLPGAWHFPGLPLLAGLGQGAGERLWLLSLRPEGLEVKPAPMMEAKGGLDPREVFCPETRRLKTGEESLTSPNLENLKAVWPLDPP
In a few lines: as §1

Another assay addresses T8, ETS2 (Homo sapiens, UniProt P15036 1-469).
T8 sequence: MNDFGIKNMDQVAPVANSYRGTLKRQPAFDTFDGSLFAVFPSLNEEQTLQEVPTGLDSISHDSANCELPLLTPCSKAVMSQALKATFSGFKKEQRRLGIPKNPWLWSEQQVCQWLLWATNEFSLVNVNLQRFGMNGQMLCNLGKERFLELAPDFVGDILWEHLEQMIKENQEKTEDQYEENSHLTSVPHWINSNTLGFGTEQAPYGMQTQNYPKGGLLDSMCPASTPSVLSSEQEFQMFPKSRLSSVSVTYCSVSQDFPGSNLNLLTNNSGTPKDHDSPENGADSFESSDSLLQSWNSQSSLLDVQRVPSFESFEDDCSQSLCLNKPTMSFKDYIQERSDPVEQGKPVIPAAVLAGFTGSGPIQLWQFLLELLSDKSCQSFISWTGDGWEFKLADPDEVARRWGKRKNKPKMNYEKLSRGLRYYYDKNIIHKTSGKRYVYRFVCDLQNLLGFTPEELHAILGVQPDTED
In a few lines:
as §1

A further assay concerns the target T9, SPDEF (Homo sapiens, UniProt O95238 1-335).
T9 sequence: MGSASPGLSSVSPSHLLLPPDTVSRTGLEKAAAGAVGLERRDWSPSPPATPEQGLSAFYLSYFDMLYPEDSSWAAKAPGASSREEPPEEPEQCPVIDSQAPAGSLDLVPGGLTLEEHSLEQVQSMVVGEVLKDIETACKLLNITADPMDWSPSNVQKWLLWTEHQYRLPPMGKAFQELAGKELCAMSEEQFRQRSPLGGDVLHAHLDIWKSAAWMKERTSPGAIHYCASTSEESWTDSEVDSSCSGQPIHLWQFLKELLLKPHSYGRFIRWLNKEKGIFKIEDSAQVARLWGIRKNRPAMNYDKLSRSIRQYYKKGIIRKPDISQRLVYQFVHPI
A digest of the protocol: as §1

The target of a further assay is T10, ETV7 (Homo sapiens, UniProt Q9Y603 1-341).
T10 sequence: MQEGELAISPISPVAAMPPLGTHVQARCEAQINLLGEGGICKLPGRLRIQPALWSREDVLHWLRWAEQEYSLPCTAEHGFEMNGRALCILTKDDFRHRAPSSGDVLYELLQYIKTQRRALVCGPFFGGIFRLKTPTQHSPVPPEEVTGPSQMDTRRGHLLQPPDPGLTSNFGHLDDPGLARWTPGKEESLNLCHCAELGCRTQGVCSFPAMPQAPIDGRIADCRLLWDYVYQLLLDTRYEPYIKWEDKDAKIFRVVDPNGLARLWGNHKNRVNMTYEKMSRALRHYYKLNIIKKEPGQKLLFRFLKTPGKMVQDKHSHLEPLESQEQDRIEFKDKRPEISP
In a few lines:
as §1

In the next assay the target is T11, ERG (Homo sapiens, UniProt P11308 1-479).
T11 sequence: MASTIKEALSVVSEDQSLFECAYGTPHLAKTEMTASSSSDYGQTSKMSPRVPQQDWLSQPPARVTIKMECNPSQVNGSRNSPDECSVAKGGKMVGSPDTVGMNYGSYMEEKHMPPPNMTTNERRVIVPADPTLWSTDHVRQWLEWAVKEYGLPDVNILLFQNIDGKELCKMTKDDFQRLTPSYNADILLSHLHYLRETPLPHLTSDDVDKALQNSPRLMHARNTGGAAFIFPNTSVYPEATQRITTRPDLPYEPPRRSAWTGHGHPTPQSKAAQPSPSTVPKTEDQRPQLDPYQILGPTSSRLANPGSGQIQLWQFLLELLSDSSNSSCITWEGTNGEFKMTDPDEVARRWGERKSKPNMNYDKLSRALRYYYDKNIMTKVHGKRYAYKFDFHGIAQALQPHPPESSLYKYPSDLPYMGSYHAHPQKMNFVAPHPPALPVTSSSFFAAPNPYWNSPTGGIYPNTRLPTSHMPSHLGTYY
A digest of the protocol:
as §1

Another assay deals with ETV6 (Homo sapiens, UniProt P41212 1-452). A digest of the protocol: as §1
ETV6, sequence (P41212 whole entry): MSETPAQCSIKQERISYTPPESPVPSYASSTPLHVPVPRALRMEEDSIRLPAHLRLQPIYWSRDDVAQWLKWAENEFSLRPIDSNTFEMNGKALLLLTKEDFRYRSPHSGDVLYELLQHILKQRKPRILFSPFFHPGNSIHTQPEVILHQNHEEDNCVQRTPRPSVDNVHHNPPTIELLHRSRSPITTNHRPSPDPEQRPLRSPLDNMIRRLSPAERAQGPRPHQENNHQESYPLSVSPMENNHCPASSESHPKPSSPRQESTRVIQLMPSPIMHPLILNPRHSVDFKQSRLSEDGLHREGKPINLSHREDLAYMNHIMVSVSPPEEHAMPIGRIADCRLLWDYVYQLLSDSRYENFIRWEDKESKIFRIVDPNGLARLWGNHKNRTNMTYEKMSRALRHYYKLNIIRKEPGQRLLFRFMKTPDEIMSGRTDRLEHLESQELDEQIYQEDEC

ELF1, sequence (P32519 whole entry): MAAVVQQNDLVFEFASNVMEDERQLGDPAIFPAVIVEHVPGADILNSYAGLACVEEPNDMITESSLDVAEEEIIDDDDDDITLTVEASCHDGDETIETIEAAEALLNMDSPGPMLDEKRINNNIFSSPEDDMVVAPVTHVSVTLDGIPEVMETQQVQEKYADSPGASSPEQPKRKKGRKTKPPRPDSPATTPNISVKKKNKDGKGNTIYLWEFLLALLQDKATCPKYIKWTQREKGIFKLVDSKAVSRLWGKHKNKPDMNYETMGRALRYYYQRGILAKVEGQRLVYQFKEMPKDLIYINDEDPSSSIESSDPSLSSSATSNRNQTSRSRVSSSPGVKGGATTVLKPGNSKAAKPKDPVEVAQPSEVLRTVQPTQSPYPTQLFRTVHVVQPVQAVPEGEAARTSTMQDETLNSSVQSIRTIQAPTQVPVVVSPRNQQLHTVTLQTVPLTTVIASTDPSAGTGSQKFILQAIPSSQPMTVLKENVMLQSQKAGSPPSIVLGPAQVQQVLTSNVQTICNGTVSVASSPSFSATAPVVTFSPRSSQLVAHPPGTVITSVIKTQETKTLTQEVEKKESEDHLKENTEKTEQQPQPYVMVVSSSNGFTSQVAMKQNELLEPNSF
ELF4, sequence (Q99607 whole entry): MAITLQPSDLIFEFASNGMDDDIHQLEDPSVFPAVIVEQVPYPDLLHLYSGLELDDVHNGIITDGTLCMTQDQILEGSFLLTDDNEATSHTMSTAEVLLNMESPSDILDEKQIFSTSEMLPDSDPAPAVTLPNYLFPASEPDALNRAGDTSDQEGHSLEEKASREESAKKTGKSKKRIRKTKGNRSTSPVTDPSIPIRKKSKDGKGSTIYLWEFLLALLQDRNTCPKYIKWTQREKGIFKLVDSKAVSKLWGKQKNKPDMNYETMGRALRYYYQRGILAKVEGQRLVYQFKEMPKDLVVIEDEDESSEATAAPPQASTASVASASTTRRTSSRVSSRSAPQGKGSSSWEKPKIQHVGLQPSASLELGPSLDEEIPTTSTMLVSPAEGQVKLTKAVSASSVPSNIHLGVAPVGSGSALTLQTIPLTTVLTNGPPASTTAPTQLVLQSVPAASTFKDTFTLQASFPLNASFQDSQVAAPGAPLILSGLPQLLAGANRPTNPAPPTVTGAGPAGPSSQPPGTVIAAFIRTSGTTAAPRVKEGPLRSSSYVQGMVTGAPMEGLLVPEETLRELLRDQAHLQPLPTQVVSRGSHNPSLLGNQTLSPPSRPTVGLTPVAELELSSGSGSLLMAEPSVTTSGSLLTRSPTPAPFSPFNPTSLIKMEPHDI
ETV1, sequence (P50549 whole entry): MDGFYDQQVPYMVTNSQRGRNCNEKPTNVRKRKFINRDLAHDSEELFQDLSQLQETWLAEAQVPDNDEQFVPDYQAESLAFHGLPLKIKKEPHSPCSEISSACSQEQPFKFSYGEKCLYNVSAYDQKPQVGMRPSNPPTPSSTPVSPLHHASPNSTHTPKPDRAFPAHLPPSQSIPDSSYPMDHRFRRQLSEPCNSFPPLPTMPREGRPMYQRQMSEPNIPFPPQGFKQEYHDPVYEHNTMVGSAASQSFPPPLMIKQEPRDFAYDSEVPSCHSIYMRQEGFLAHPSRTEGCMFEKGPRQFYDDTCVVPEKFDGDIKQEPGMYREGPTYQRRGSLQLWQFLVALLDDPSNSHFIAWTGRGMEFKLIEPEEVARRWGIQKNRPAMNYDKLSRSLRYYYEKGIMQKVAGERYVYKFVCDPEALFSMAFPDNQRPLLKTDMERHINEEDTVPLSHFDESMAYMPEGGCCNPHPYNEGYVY
SPIB, sequence (Q01892 whole entry): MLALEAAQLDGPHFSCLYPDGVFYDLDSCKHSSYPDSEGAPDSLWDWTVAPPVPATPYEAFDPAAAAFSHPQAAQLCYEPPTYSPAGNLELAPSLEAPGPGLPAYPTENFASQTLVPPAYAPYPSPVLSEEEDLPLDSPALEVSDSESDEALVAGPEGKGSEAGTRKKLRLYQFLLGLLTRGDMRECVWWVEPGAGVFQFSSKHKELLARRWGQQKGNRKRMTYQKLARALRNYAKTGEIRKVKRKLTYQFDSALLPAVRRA

As for GTAAGC, the binding signal in the assay with SPIC was 1.01 fold enrichment (6-mer frequency, TF over GST control).

Take GCTAGT: the binding signal with GABPA was 1.06 fold enrichment (6-mer frequency, TF over GST control); with ELF1, 1.16 fold enrichment (6-mer frequency, TF over GST control); with EHF it was 1.08 fold enrichment (6-mer frequency, TF over GST control); in the assay with SPI1, 1.13 fold enrichment (6-mer frequency, TF over GST control); in the assay with SPIB, 1.09 fold enrichment (6-mer frequency, TF over GST control); in the assay with SPIC, 1.2 fold enrichment (6-mer frequency, TF over GST control). Besides, the binding signal was 1.05 fold enrichment (6-mer frequency, TF over GST control) with ELF4; 1.07 fold enrichment (6-mer frequency, TF over GST control) with ELK4; 1.04 fold enrichment (6-mer frequency, TF over GST control) with ELF3; 1.02 fold enrichment (6-mer frequency, TF over GST control) with ETV1; 1.01 fold enrichment (6-mer frequency, TF over GST control) with ERF; 1 fold enrichment (6-mer frequency, TF over GST control) with ETV3L. Moreover, the binding signal with ETS2 is 1.07 fold enrichment (6-mer frequency, TF over GST control); with SPDEF it was 1.07 fold enrichment (6-mer frequency, TF over GST control); with ETV7, 1.13 fold enrichment (6-mer frequency, TF over GST control).

In the case of TAGACT, the binding signal is 1.02 fold enrichment (6-mer frequency, TF over GST control) in the assay with GABPA; 1.05 fold enrichment (6-mer frequency, TF over GST control) in the assay with ERG; 1.09 fold enrichment (6-mer frequency, TF over GST control) with ELF1; 1.04 fold enrichment (6-mer frequency, TF over GST control) with EHF; 1 fold enrichment (6-mer frequency, TF over GST control) in the assay with SPI1; 1.03 fold enrichment (6-mer frequency, TF over GST control) with SPIC. For the same sequence, the binding signal with ETV1 was 1.02 fold enrichment (6-mer frequency, TF over GST control); in the assay with ERF it was 1.07 fold enrichment (6-mer frequency, TF over GST control); with ETV3L, 1 fold enrichment (6-mer frequency, TF over GST control); with ETS2, 1.02 fold enrichment (6-mer frequency, TF over GST control); with ETV7 it was 1.05 fold enrichment (6-mer frequency, TF over GST control).

On to ACCTAG, for which the binding signal was 1.14 fold enrichment (6-mer frequency, TF over GST control) with GABPA; 1.06 fold enrichment (6-mer frequency, TF over GST control) with ELF1; 1.04 fold enrichment (6-mer frequency, TF over GST control) in the assay with EHF; 1.02 fold enrichment (6-mer frequency, TF over GST control) with SPI1; 1.01 fold enrichment (6-mer frequency, TF over GST control) with SPIC; 1.06 fold enrichment (6-mer frequency, TF over GST control) with ELF4. Also, the binding signal was 1.08 fold enrichment (6-mer frequency, TF over GST control) with ELK4; 1.02 fold enrichment (6-mer frequency, TF over GST control) with ELF3; 1.06 fold enrichment (6-mer frequency, TF over GST control) with ERF; 1.05 fold enrichment (6-mer frequency, TF over GST control) with ETV3L; 1.06 fold enrichment (6-mer frequency, TF over GST control) with ETS2; 1.11 fold enrichment (6-mer frequency, TF over GST control) with ETV7. Also, the binding signal with ETV6 is 1.02 fold enrichment (6-mer frequency, TF over GST control).
